Results from ChEMBL document CHEMBL2218924, “A broad activity screen in support of a chemogenomic map for kinase signalling research and drug discovery” (Biochem J, 2013).

Target: Ephrin type-A receptor 7 (Homo sapiens) (UniProt Q15375)
Conditions: at 1 µM

Ephrin type-A receptor 7 (Homo sapiens), sequence (Q15375 28-998 limits assumed): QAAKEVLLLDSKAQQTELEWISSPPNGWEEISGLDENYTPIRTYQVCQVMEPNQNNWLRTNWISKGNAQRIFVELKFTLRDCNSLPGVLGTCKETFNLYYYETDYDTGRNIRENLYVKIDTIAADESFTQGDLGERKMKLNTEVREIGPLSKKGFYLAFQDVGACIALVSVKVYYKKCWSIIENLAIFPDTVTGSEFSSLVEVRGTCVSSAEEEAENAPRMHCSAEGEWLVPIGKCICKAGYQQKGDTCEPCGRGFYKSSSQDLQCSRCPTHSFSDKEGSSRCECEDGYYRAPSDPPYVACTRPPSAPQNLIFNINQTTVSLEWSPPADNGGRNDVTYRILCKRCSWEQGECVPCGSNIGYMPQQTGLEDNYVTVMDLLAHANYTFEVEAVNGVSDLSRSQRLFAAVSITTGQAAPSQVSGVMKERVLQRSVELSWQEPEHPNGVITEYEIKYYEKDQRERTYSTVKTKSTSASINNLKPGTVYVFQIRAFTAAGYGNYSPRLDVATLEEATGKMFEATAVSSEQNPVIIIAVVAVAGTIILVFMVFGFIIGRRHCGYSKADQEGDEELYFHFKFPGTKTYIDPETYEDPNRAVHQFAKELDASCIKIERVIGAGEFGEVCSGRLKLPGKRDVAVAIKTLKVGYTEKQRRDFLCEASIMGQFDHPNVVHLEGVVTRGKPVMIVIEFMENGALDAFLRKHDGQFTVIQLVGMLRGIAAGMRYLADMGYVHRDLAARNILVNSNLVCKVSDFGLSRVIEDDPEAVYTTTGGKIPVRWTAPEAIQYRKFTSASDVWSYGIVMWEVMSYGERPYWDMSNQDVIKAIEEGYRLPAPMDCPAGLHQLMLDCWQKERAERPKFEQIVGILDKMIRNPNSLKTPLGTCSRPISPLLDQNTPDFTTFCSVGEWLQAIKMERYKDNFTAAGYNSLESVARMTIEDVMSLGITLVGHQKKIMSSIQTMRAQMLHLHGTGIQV

Compound	residual activity
CC(C)(C)n1nc(Cc2cccc3ccccc23)c2c(N)ncnc21	89%
COc1cc2ncnc(Nc3cccc(Cl)c3)c2cc1OC	73%
O=C1C(Cl)=C(N2C(=O)CCC2=O)C(=O)c2ccccc21	99%
O=C1Nc2ccc(Cl)cc2/C1=C/c1cc(Cl)c(O)c(Cl)c1	92%
COc1cc2nccc(Oc3ccc(NC(=O)Nc4cc(C)on4)c(Cl)c3)c2cc1OC	6%
Fc1ccc(-c2nc3n(c2-c2ccncc2)CCS3)cc1	99%
O=C1Cc2c([nH]c3ccc(Br)cc23)-c2ccccc2N1	98%
Nc1ncnc2c1c(-c1ccc(Oc3ccccc3)cc1)cn2C1CCCC1	94%
COc1ccc(-c2cnc3c(-c4ccsc4)cnn3c2)cc1	95%
O=C(O)/C=C/c1cc(Br)c(Br)c(Br)c1Br	109%
O=C(CCCc1ccc(-c2ccccc2F)cc1)Nc1ccc(O)cc1	102%
COc1cc2nccc(Oc3ccc(NC(=S)NC(=O)c4ccccc4C)cc3)c2cc1OC	90%
Nc1ncnc2c1cnn2-c1ccccc1	102%
CC(C)c1nn(-c2c(Cl)cccc2Cl)c2nc(Cc3ccc(OCCO)cc3)[nH]c(=O)c12	97%
O=c1cc(N2CCNCC2)oc2c(-c3ccccc3)cccc12	98%
CN(C)S(=O)(=O)c1ccc2c(c1)/C(=C/c1cc3c([nH]1)CCCC3)C(=O)N2	94%
Nc1n[nH]c2nc3ccccc3nc12	99%
CCN(CC)CCNC(=O)c1c(C)[nH]c(/C=C2\C(=O)Nc3ccc(Cl)cc32)c1C	79%
CCCC(=O)Oc1ccc2[nH]c(C(=O)c3cc4ccccc4[nH]3)cc2c1	96%
O=c1cc(N2CCOCC2)oc2c1ccc1ccccc12	103%
CCCCc1c(-c2ccc(OC)cc2)[nH]c2nccnc12	77%
Cn1c2ccccc2c2c3c(c4c5ccccc5n(CCC#N)c4c21)CNC3=O	43%
NC(=O)Nc1sc(-c2ccc(F)cc2)cc1C(N)=O	74%
Nc1ncnc2[nH]nc(Nc3ccc(F)cc3)c12	105%
CCCCc1c(-c2ccc(O)cc2)[nH]c2nccnc12	83%
Cn1sc(=O)n(Cc2ccccc2)c1=O	86%

Target: Ephrin type-A receptor 7 (Homo sapiens) (UniProt Q15375)
Conditions: at 10 µM

Compound	residual activity
CC(C)(C)n1nc(Cc2cccc3ccccc23)c2c(N)ncnc21	33%
COc1cc2ncnc(Nc3cccc(Cl)c3)c2cc1OC	22%
O=C1C(Cl)=C(N2C(=O)CCC2=O)C(=O)c2ccccc21	92%
O=C1Nc2ccc(Cl)cc2/C1=C/c1cc(Cl)c(O)c(Cl)c1	71%
COc1cc2nccc(Oc3ccc(NC(=O)Nc4cc(C)on4)c(Cl)c3)c2cc1OC	1%
Fc1ccc(-c2nc3n(c2-c2ccncc2)CCS3)cc1	84%
O=C1Cc2c([nH]c3ccc(Br)cc23)-c2ccccc2N1	72%
Nc1ncnc2c1c(-c1ccc(Oc3ccccc3)cc1)cn2C1CCCC1	66%
COc1ccc(-c2cnc3c(-c4ccsc4)cnn3c2)cc1	95%
CSc1nc(-c2ccc(F)cc2)c(-c2ccnc(NC(C)c3ccccc3)c2)[nH]1 (stereo not given)	95%
O=C(O)/C=C/c1cc(Br)c(Br)c(Br)c1Br	92%
O=C(CCCc1ccc(-c2ccccc2F)cc1)Nc1ccc(O)cc1	104%
COc1cc2nccc(Oc3ccc(NC(=S)NC(=O)c4ccccc4C)cc3)c2cc1OC	56%
Nc1ncnc2c1cnn2-c1ccccc1	97%
CC(C)c1nn(-c2c(Cl)cccc2Cl)c2nc(Cc3ccc(OCCO)cc3)[nH]c(=O)c12	88%
O=c1cc(N2CCNCC2)oc2c(-c3ccccc3)cccc12	88%
CN(C)S(=O)(=O)c1ccc2c(c1)/C(=C/c1cc3c([nH]1)CCCC3)C(=O)N2	79%
Nc1n[nH]c2nc3ccccc3nc12	79%
COc1ccc2c(c1)c(C1=C(c3c[nH]c4ccccc34)C(=O)NC1=O)cn2CCCN(C)C	44%
CCN(CC)CCNC(=O)c1c(C)[nH]c(/C=C2\C(=O)Nc3ccc(Cl)cc32)c1C	24%
CCCC(=O)Oc1ccc2[nH]c(C(=O)c3cc4ccccc4[nH]3)cc2c1	86%
O=c1cc(N2CCOCC2)oc2c1ccc1ccccc12	84%
CCCCc1c(-c2ccc(OC)cc2)[nH]c2nccnc12	73%
Cn1c2ccccc2c2c3c(c4c5ccccc5n(CCC#N)c4c21)CNC3=O	39%
NC(=O)Nc1sc(-c2ccc(F)cc2)cc1C(N)=O	25%
CCCCc1c(-c2ccc(O)cc2)[nH]c2nccnc12	39%
COc1cc2c(cc1OC)-c1n[nH]c(Nc3cccc(F)c3)c1C2	64%
Cn1sc(=O)n(Cc2ccccc2)c1=O	86%

Target: T1, Ephrin type-A receptor 8 (Homo sapiens) (UniProt P29322)
T1 sequence (whole entry): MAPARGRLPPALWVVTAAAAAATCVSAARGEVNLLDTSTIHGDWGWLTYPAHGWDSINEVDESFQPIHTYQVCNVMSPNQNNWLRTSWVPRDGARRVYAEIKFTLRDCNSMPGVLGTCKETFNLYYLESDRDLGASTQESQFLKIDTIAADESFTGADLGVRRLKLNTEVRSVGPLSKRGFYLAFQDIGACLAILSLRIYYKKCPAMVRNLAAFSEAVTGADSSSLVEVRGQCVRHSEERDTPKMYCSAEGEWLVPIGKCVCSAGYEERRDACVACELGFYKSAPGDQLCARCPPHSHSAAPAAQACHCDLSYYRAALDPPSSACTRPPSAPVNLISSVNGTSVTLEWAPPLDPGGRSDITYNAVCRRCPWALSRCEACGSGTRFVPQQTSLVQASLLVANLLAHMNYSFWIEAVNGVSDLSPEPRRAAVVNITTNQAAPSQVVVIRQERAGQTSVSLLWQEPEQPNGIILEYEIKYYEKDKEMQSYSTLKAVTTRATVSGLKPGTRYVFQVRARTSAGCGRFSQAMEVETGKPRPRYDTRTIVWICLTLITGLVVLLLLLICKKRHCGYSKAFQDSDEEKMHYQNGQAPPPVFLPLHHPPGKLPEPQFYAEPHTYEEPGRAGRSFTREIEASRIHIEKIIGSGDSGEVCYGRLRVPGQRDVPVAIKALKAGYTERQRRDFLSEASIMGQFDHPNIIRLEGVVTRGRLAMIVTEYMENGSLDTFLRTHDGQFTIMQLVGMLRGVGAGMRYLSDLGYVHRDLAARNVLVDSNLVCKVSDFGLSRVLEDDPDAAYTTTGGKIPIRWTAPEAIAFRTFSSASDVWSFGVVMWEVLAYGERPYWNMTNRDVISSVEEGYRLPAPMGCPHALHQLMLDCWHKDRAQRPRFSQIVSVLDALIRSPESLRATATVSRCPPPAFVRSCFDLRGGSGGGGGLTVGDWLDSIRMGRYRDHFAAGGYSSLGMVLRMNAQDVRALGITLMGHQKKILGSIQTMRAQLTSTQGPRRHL
Conditions: at 1 µM

Compound	residual activity
CC(C)(C)n1nc(Cc2cccc3ccccc23)c2c(N)ncnc21	33%
COc1cc2ncnc(Nc3cccc(Cl)c3)c2cc1OC	85%
O=C1C(Cl)=C(N2C(=O)CCC2=O)C(=O)c2ccccc21	96%
O=C1Nc2ccc(Cl)cc2/C1=C/c1cc(Cl)c(O)c(Cl)c1	90%
COc1cc2nccc(Oc3ccc(NC(=O)Nc4cc(C)on4)c(Cl)c3)c2cc1OC	1%
Fc1ccc(-c2nc3n(c2-c2ccncc2)CCS3)cc1	97%
O=C1Cc2c([nH]c3ccc(Br)cc23)-c2ccccc2N1	95%
Nc1ncnc2c1c(-c1ccc(Oc3ccccc3)cc1)cn2C1CCCC1	84%
COc1ccc(-c2cnc3c(-c4ccsc4)cnn3c2)cc1	98%
O=C(O)/C=C/c1cc(Br)c(Br)c(Br)c1Br	100%
O=C(CCCc1ccc(-c2ccccc2F)cc1)Nc1ccc(O)cc1	103%
COc1cc2nccc(Oc3ccc(NC(=S)NC(=O)c4ccccc4C)cc3)c2cc1OC	75%
Nc1ncnc2c1cnn2-c1ccccc1	100%
O=C1NC(=O)c2c1c1c3ccccc3[nH]c1n1cncc21	88%
CC(C)[C@H](CO)Nc1nc(Nc2cc(N)cc(Cl)c2)c2ncn(C(C)C)c2n1	93%
CC(C)c1nn(-c2c(Cl)cccc2Cl)c2nc(Cc3ccc(OCCO)cc3)[nH]c(=O)c12	94%
O=c1cc(N2CCNCC2)oc2c(-c3ccccc3)cccc12	102%
CN(C)S(=O)(=O)c1ccc2c(c1)/C(=C/c1cc3c([nH]1)CCCC3)C(=O)N2	96%
COc1ccc2c(c1)c(C1=C(c3c[nH]c4ccccc34)C(=O)NC1=O)cn2CCCN(C)C	100%
CCN(CC)CCNC(=O)c1c(C)[nH]c(/C=C2\C(=O)Nc3ccc(Cl)cc32)c1C	100%
CCCC(=O)Oc1ccc2[nH]c(C(=O)c3cc4ccccc4[nH]3)cc2c1	92%
O=c1cc(N2CCOCC2)oc2c1ccc1ccccc12	100%
NC(=O)Nc1sc(-c2ccc(F)cc2)cc1C(N)=O	84%
CCCCc1c(-c2ccc(O)cc2)[nH]c2nccnc12	90%
COc1cc2c(cc1OC)-c1n[nH]c(Nc3cccc(F)c3)c1C2	69%
Cn1sc(=O)n(Cc2ccccc2)c1=O	87%
